In PMC8384837, “Expanding the binding specificity for RNA recognition by a PUF domain” one finds binding signal data, which are given here for 15 sequences.

Substitutions are numbered along the chain they refer to.

Common to all, as to experiment: yeast three-hybrid, YBZ-1, SC-Leu-His + 0.5 mM 3-AT, 4 days
What all share (conditions): tags: N-Gal4 AD-HA kept; label: inside an RPR1-promoter hybrid RNA with tandem MS2 sites; ssRNA

The target in one assay is T1, PUM1 PUF domain R6-VYL (Homo sapiens, UniProt Q14671 828-1176, N1043V;Q1047L).
T1 sequence: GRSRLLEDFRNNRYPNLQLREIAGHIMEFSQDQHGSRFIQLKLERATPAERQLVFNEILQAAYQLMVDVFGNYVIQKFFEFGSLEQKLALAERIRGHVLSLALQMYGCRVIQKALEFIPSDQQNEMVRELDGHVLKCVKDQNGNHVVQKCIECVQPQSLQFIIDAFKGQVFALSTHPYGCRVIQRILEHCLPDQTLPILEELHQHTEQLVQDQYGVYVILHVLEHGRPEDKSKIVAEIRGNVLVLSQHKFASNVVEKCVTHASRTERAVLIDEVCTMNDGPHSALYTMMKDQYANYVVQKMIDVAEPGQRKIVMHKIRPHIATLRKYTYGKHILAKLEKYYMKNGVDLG
Summed up: (§1)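 Matching RNA elements and Pumilio-1 PUF domain libraries, randomized at the three base-contacting residues of every repeat, were co-expressed from a centromeric plasmid in strain YBZ-1 (LexA–MS2 coat fusion, HIS3 reporter). The repeat regions were PCR-amplified and Illumina-sequenced from cells grown four days on SC-Leu (input) or SC-Leu-His + 0.5 mM 3-AT (selection). The interaction score is the log change in variant frequency from input to selection. It is computed in log2, with a pseudocount of 1 for absent variants.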

Another assay concerns the target PUM1 PUF domain R5-CQR (Homo sapiens, UniProt Q14671 828-1176, R1008Q;Q1011R). Summed up:
as §1

A further assay addresses PUM1 PUF domain R5-RND (Homo sapiens, UniProt Q14671 828-1176, C1007R;R1008N;Q1011D). Summed up: as §1
The target of the next assay is PUM1 PUF domain R5-RAK (Homo sapiens, UniProt Q14671 828-1176, C1007R;R1008A;Q1011K). A digest of the protocol:
as §1

The next assay has as its target PUM1 PUF domain R5-MRR (Homo sapiens, UniProt Q14671 828-1176, C1007M;Q1011R). A digest of the protocol:
as §1

Another assay concerns the target PUM1 PUF domain R1-NKR (Homo sapiens, UniProt Q14671 828-1176, S863N;R864K;Q867R). A digest of the protocol: as §1
The target in another assay is PUM1 PUF domain R4-NRV (Homo sapiens, UniProt Q14671 828-1176, H972R;Q975V). Summed up:
as §1

Another assay has as its target PUM1 PUF domain R3-SRL (Homo sapiens, UniProt Q14671 828-1176, C935S;Q939L). A digest of the protocol: as §1
For another assay, the target named is PUM1 PUF domain R4-WGR (Homo sapiens, UniProt Q14671 828-1176, N971W;H972G;Q975R). Summed up: as §1
The target in the next assay is PUM1 PUF domain R3-CFD (Homo sapiens, UniProt Q14671 828-1176, R936F;Q939D). A digest of the protocol:
as §1

In another assay the target is PUM1 PUF domain R3-EFL (Homo sapiens, UniProt Q14671 828-1176, C935E;R936F;Q939L). A digest of the protocol:
as §1

The target of another assay is PUM1 PUF domain R3-PWH (Homo sapiens, UniProt Q14671 828-1176, C935P;R936W;Q939H). Summed up:
as §1

In a further assay the target is PUM1 PUF domain R3-RNE (Homo sapiens, UniProt Q14671 828-1176, C935R;R936N;Q939E). A digest of the protocol: as §1
For another assay, the target named is PUM1 PUF domain R1-QVR (Homo sapiens, UniProt Q14671 828-1176, S863Q;R864V;Q867R). Summed up:
as §1

For a further assay, the target named is PUM1 PUF domain R1-YSR (Homo sapiens, UniProt Q14671 828-1176, S863Y;R864S;Q867R). A digest of the protocol: as §1
A further assay has as its target PUM1 PUF domain R8-IFR (Homo sapiens, UniProt Q14671 828-1176, N1122I;Y1123F;Q1126R). A digest of the protocol: as §1
The next assay deals with PUM1 PUF domain R3-FCS (Homo sapiens, UniProt Q14671 828-1176, C935F;R936C;Q939S). A digest of the protocol:
as §1

The target of a further assay is PUM1 PUF domain R3-IWS (Homo sapiens, UniProt Q14671 828-1176, C935I;R936W;Q939S). Summed up:
as §1

Another assay has as its target T2, PUM1 PUF domain R6-NHR (Homo sapiens, UniProt Q14671 828-1176, Y1044H;Q1047R).
T2 sequence: T1 sequence with V216N, Y217H, L220R
A digest of the protocol: as §1

A further assay has as its target PUM1 PUF domain R2-LFC (Homo sapiens, UniProt Q14671 828-1176, N899L;Y900F;Q903C). A digest of the protocol:
as §1

For “GGCUAGAACUAGUGGAUCCCCCGGCGCCCGGCGGCUCGAGCCCGGGUAAGUGAAAAUAGUCUGCAUGCCGCCGGGCGCCAUGCCUGCAGGUCGACUCUAGAAAACAUG”, the binding signal in the assay with PUM1 PUF domain R6-VYL was 6.07 log2 enrichment (interaction score).

Consider “GGCUAGAACUAGUGGAUCCCCCGGCGCCCGGCGGCUCGAGCCCGGGUAAGUGUGAAUAGUCUGCAUGCCGCCGGGCGCCAUGCCUGCAGGUCGACUCUAGAAAACAUG”, for which, in the assay with PUM1 PUF domain R5-CQR, the binding signal was 0.8 log2 enrichment (interaction score).

Consider “GGCUAGAACUAGUGGAUCCCCCGGCGCCCGGCGGCUCGAGCCCGGGUAAGUGUCAAUAGUCUGCAUGCCGCCGGGCGCCAUGCCUGCAGGUCGACUCUAGAAAACAUG”, for which the results for the binding signal in the assay with PUM1 PUF domain R5-RND, with PUM1 PUF domain R5-RAK and in the assay with PUM1 PUF domain R5-MRR were 5.27 log2 enrichment (interaction score), 3.03 log2 enrichment (interaction score) and 4.14 log2 enrichment (interaction score), respectively.

With “GGCUAGAACUAGUGGAUCCCCCGGCGCCCGGCGGCUCGAGCCCGGGUAAGUGUAAAUGGUCUGCAUGCCGCCGGGCGCCAUGCCUGCAGGUCGACUCUAGAAAACAUG”, in the assay with PUM1 PUF domain R1-NKR, the binding signal is 1.8 log2 enrichment (interaction score).

For the sequence “GGCUAGAACUAGUGGAUCCCCCGGCGCCCGGCGGCUCGAGCCCGGGUAAGUGUUAAUAGUCUGCAUGCCGCCGGGCGCCAUGCCUGCAGGUCGACUCUAGAAAACAUG”, the values for the binding signal with PUM1 PUF domain R5-RAK and with PUM1 PUF domain R5-CQR were 3.4 log2 enrichment (interaction score) and 3.55 log2 enrichment (interaction score), respectively.

For “GGCUAGAACUAGUGGAUCCCCCGGCGCCCGGCGGCUCGAGCCCGGGUAAGUGUAAAUAGUCUGCAUGCCGCCGGGCGCCAUGCCUGCAGGUCGACUCUAGAAAACAUG”, the binding signal with PUM1 PUF domain R4-NRV is 1.46 log2 enrichment (interaction score); with PUM1 PUF domain R5-RND it was 0.31 log2 enrichment (interaction score); in the assay with PUM1 PUF domain R3-SRL it was 3.65 log2 enrichment (interaction score); in the assay with PUM1 PUF domain R4-WGR it was 0.32 log2 enrichment (interaction score); with PUM1 PUF domain R6-VYL, 0.58 log2 enrichment (interaction score); in the assay with PUM1 PUF domain R3-CFD it was 3.85 log2 enrichment (interaction score). The binding signal was 1.43 log2 enrichment (interaction score) with PUM1 PUF domain R5-MRR and 5.34 log2 enrichment (interaction score) with PUM1 PUF domain R3-EFL.

For the sequence “GGCUAGAACUAGUGGAUCCCCCGGCGCCCGGCGGCUCGAGCCCGGGUAAGUGUAAUUAGUCUGCAUGCCGCCGGGCGCCAUGCCUGCAGGUCGACUCUAGAAAACAUG”, the binding signal with PUM1 PUF domain R3-SRL is 1.51 log2 enrichment (interaction score); in the assay with PUM1 PUF domain R3-PWH, 4.06 log2 enrichment (interaction score); in the assay with PUM1 PUF domain R3-RNE it was 2.81 log2 enrichment (interaction score); with PUM1 PUF domain R3-EFL, 2.29 log2 enrichment (interaction score).

On to “GGCUAGAACUAGUGGAUCCCCCGGCGCCCGGCGGCUCGAGCCCGGGUAAGUGUAAAUUGUCUGCAUGCCGCCGGGCGCCAUGCCUGCAGGUCGACUCUAGAAAACAUG”, for which the binding signal with PUM1 PUF domain R1-QVR is 1.47 log2 enrichment (interaction score); with PUM1 PUF domain R1-YSR, 5.97 log2 enrichment (interaction score).

On to “GGCUAGAACUAGUGGAUCCCCCGGCGCCCGGCGGCUCGAGCCCGGGUAAGUGUACAUAGUCUGCAUGCCGCCGGGCGCCAUGCCUGCAGGUCGACUCUAGAAAACAUG”, for which the figures for the binding signal with PUM1 PUF domain R4-NRV and with PUM1 PUF domain R4-WGR were 1.97 log2 enrichment (interaction score) and 3.78 log2 enrichment (interaction score), respectively.

Consider “GGCUAGAACUAGUGGAUCCCCCGGCGCCCGGCGGCUCGAGCCCGGGUAAGCGUAAAUAGUCUGCAUGCCGCCGGGCGCCAUGCCUGCAGGUCGACUCUAGAAAACAUG”, for which the binding signal in the assay with PUM1 PUF domain R8-IFR is 4.56 log2 enrichment (interaction score).

In the case of “GGCUAGAACUAGUGGAUCCCCCGGCGCCCGGCGGCUCGAGCCCGGGUAAGUGUAAGUAGUCUGCAUGCCGCCGGGCGCCAUGCCUGCAGGUCGACUCUAGAAAACAUG”, the figures for the binding signal with PUM1 PUF domain R3-FCS and with PUM1 PUF domain R3-IWS were 5.25 log2 enrichment (interaction score) and 6.08 log2 enrichment (interaction score), respectively.

For “GGCUAGAACUAGUGGAUCCCCCGGCGCCCGGCGGCUCGAGCCCGGGUAAGUGUAAAUCGUCUGCAUGCCGCCGGGCGCCAUGCCUGCAGGUCGACUCUAGAAAACAUG”, the results for the binding signal with PUM1 PUF domain R1-QVR, in the assay with PUM1 PUF domain R1-NKR and with PUM1 PUF domain R1-YSR were 3.01 log2 enrichment (interaction score), 3.94 log2 enrichment (interaction score) and 4.84 log2 enrichment (interaction score), respectively.

In the case of “GGCUAGAACUAGUGGAUCCCCCGGCGCCCGGCGGCUCGAGCCCGGGUAAGUGUAUAUAGUCUGCAUGCCGCCGGGCGCCAUGCCUGCAGGUCGACUCUAGAAAACAUG”, the figures for the binding signal with PUM1 PUF domain R4-NRV and with PUM1 PUF domain R4-WGR were 2.52 log2 enrichment (interaction score) and 3.49 log2 enrichment (interaction score), respectively.

Take “GGCUAGAACUAGUGGAUCCCCCGGCGCCCGGCGGCUCGAGCCCGGGUAAGUGCAAAUAGUCUGCAUGCCGCCGGGCGCCAUGCCUGCAGGUCGACUCUAGAAAACAUG”: the binding signal in the assay with PUM1 PUF domain R6-NHR is 5.94 log2 enrichment (interaction score).

As to “GGCUAGAACUAGUGGAUCCCCCGGCGCCCGGCGGCUCGAGCCCGGGUAAGUGUAAAAAGUCUGCAUGCCGCCGGGCGCCAUGCCUGCAGGUCGACUCUAGAAAACAUG”, the binding signal with PUM1 PUF domain R2-LFC was 3.16 log2 enrichment (interaction score).
